About 79,000 compounds went through this panel and 15% of them were active in at least one assay; those are over-represented in the sample as a whole. Active and inactive are the calls of the source. No stated cut-off is given here; in the data, active means growth inhibition above about 70%; inactive means the rest.
How the values were obtained:
[1] = NCI Yeast Anticancer Drug Screen. Data for the rad52 strain (AID 147);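 further: 0% = growth of vehicle-treated control cultures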; settings: S. cerevisiae rad52 mutant growth inhibition, hits give high values
In short: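 Growth of repair-deficient yeast cells was compared between compound-treated and vehicle-treated cultures to give percent inhibition.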

[2] = NCI Yeast Anticancer Drug Screen. Data for the wt1 strain (AID 149);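 further: 0% = growth of vehicle-treated wt1 cultures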; settings: S. cerevisiae wt1 strain (SPY 50644) growth inhibition, hits give high values
In short: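 wt1 strain grown with compound or vehicle; inhibition taken from the growth difference.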

[3] = NCI Yeast Anticancer Drug Screen. Data for the rad50EPP+ strain (AID 151);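 further: 0% = growth of vehicle-treated control cultures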; settings: S. cerevisiae rad50 mutant strain, hits give high values
In short: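 Measured: growth inhibition of rad50EPP+ yeast. Reference: vehicle-treated controls. Screen uses strains with defined genetic alterations in DNA damage repair or cell cycle control.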

[4] = NCI Yeast Anticancer Drug Screen. Data for the mgt1 strain (AID 153); settings: S. cerevisiae mgt1 mutant growth inhibition, hits give high values
In short: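 Compounds were applied to mgt1 mutant yeast, and growth was then compared against vehicle-treated control cultures to give percent inhibition.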

[5] = NCI Yeast Anticancer Drug Screen. Data for the rad50 strain (AID 155);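 further: 0% = growth of vehicle-only cultures of the same strain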; settings: S. cerevisiae rad50 strain growth inhibition, hits give high values
In short: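 DNA repair mutant yeast, compound exposure, growth read-out; inhibition is taken relative to vehicle.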

[6] = NCI Yeast Anticancer Drug Screen. Data for the mec2-1 strain (AID 157); settings: S. cerevisiae mec2-1 strain, hits give high values
In short: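 Compounds were applied to mec2-1 yeast cells. Their growth was then compared with that of vehicle-treated cultures to give growth inhibition.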

[7] = NCI Yeast Anticancer Drug Screen. Data for the rad14 strain (AID 159);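 further: 0% = growth of vehicle-treated control cultures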; settings: S. cerevisiae rad14 strain growth inhibition, hits give high values
In short: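 DNA repair-defective yeast, compound-exposed; % growth inhibition derived by comparison with vehicle-treated controls.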

[8] = NCI Yeast Anticancer Drug Screen. Data for the sgs1 mgt1 strain (AID 161);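 further: 0% = growth of cultures given vehicle only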; settings: S. cerevisiae sgs1 mgt1 strain, hits give high values
In short: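 Growth of a repair-deficient yeast mutant was monitored after compound treatment and expressed as inhibition relative to vehicle-treated cultures.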

[9] = NCI Yeast Anticancer Drug Screen. Data for the CLN2oe strain (AID 163);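 further: 0% = growth of vehicle-only control cultures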; settings: S. cerevisiae CLN2oe strain, hits give high values
In short: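 Cells of an engineered yeast line with disturbed cell-cycle regulation are treated with compound. Inhibition of growth is then calculated relative to the vehicle-treated reference.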

[10] = NCI Yeast Anticancer Drug Screen. Data for the cln2 rad14 strain (AID 165);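 further: 0% = growth equal to vehicle treated cultures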; settings: S. cerevisiae cln2 rad14 strain, hits give high values
In short: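 Strain: cln2 rad14 yeast, altered in cell cycle control and DNA damage repair. Read-out: growth inhibition vs vehicle.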

[11] = NCI Yeast Anticancer Drug Screen. Data for the bub3 strain (AID 167); settings: S. cerevisiae bub3 mutant strain, hits give high values
In short: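 In this screen, a yeast mutant lacking normal mitotic checkpoint function is challenged with compound. Relative growth versus vehicle gives the inhibition value.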

[12] = NCI Yeast Anticancer Drug Screen. Data for the wt2 strain (AID 169);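 further: 0% = growth of vehicle-treated yeast cultures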; settings: S. cerevisiae wt2 strain growth inhibition, hits give high values
In short: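 Growth of compound-treated yeast is measured and expressed as inhibition relative to vehicle-only controls.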

[13] = NCI Yeast Anticancer Drug Screen. Data for the mlh1 strain (AID 171);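 further: 0% = growth of vehicle-treated control cultures of the same strain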; settings: S. cerevisiae mlh1 strain growth inhibition, hits give high values
In short: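 Test agents were incubated with yeast bearing a defined DNA damage repair or cell cycle control alteration; values are growth inhibition normalised to vehicle-treated cultures.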

[14] = NCI Yeast Anticancer Drug Screen. Data for the sgs1 strain (AID 173);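 further: 0% = growth of vehicle-only control cultures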; settings: S. cerevisiae sgs1 mutant, hits give high values
In short: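 Strain with an altered DNA repair or cell cycle pathway exposed to compound. Growth then measured. Value = inhibition versus vehicle control.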

[15] = NCI Yeast Anticancer Drug Screen. Data for the mlh1 rad18 strain (AID 175); settings: S. cerevisiae mlh1 rad18 strain growth inhibition, hits give high values
In short: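 A repair-deficient yeast strain is exposed to test compound, and growth is scored relative to vehicle-treated controls.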

[16] = NCI Yeast Anticancer Drug Screen. Data for the rad18 strain (AID 177); settings: S. cerevisiae rad18 mutant growth inhibition, hits give high values
In short: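 DNA-repair-defective yeast; compound treatment; growth inhibition scored against vehicle.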

[17] = at 5.0 µM (retest, dose inferred, filed as 0.5)
[18] = at 50.0 µM (retest, dose inferred, filed as 5.0)

Measured: growth inhibition

O=C1c2ccc3ccccc3c2CCC1N1CCCCC1 (stereo not drawn)
inactive: [1]; at 1.2 µM 4% | [1]; at 3.7 µM 16% | [1]; at 11.0 µM 41% | [2]; at 1.2 µM 3% | [2]; at 3.7 µM 11% | [2]; at 11.0 µM 9% | [2]; at 33.0 µM 27% | [3]; at 1.2 µM 32% | [3]; at 3.7 µM 53% | [4]; at 1.2 µM 3% | [4]; at 3.7 µM 10% | [4]; at 11.0 µM 21% | [5]; at 1.2 µM 2% | [5]; at 3.7 µM 8% | [5]; [17] 9% | [5]; at 11.0 µM 16% | [6]; at 1.2 µM 0% | [6]; at 3.7 µM 11% | [6]; [17] 10% | [6]; at 11.0 µM 17% | [6]; at 33.0 µM 62% | [7]; at 1.2 µM 14% | [7]; at 3.7 µM 33% | [7]; at 11.0 µM 50% | [8]; [17] 19% | [9]; at 1.2 µM 5% | [9]; at 3.7 µM 5% | [9]; at 11.0 µM 22% | [9]; at 33.0 µM 61% | [10]; [17] 7% | [11]; at 1.2 µM -7% | [11]; at 3.7 µM -6% | [11]; [17] 10% | [11]; at 11.0 µM 8% | [12]; at 1.2 µM 5% | [12]; at 3.7 µM 14% | [12]; at 11.0 µM 33% | [13]; at 1.2 µM -1% | [13]; at 3.7 µM 7% | [13]; at 11.0 µM 22% | [14]; at 1.2 µM 4% | [14]; at 3.7 µM 12% | [14]; at 11.0 µM 41% | [15]; [17] 31% | [16]; at 1.2 µM 6% | [16]; at 3.7 µM 13% | [16]; at 11.0 µM 26% | [16]; at 33.0 µM 65%
active: [1]; at 33.0 µM 81% | [1]; at 100.0 µM 98% | [2]; at 100.0 µM 97% | [3]; at 11.0 µM 77% | [3]; at 33.0 µM 85% | [3]; at 100.0 µM 98% | [4]; at 33.0 µM 76% | [4]; at 100.0 µM 98% | [5]; at 33.0 µM 73% | [5]; [18] 97% | [5]; at 50.0 µM 98.9% | [5]; at 100.0 µM 98% | [6]; [18] 99% | [6]; at 50.0 µM 98.8% | [6]; at 100.0 µM 95% | [7]; at 33.0 µM 97% | [7]; at 100.0 µM 98% | [8]; [18] 98% | [8]; at 50.0 µM 99.2% | [9]; at 100.0 µM 98% | [10]; [18] 97% | [10]; at 50.0 µM 78.3% | [11]; at 33.0 µM 76% | [11]; [18] 99% | [11]; at 50.0 µM 99.3% | [11]; at 100.0 µM 97% | [12]; at 33.0 µM 79% | [12]; at 100.0 µM 97% | [13]; at 33.0 µM 81% | [13]; at 100.0 µM 98% | [14]; at 33.0 µM 92% | [14]; at 100.0 µM 98% | [15]; [18] 99% | [15]; at 50.0 µM 97% | [16]; at 100.0 µM 97%

From PubChem BioAssay (NCI)
